The whole screen tested about 400,000 compounds, of which about 2,100 (0.53%) were called active. Another 14% or so got no clear call; they are omitted. The sample holds actives, similar compounds and a random draw of the others, so the mix is not that of the screen. The rule behind the calls is not given here.
Molecular target: Ataxin-2 (Homo sapiens) (UniProt Q99700)
Assay: qHTS for Inhibitors of ATXN expression.
Type: functional

Ataxin-2 (Homo sapiens), sequence (Q99700 whole entry): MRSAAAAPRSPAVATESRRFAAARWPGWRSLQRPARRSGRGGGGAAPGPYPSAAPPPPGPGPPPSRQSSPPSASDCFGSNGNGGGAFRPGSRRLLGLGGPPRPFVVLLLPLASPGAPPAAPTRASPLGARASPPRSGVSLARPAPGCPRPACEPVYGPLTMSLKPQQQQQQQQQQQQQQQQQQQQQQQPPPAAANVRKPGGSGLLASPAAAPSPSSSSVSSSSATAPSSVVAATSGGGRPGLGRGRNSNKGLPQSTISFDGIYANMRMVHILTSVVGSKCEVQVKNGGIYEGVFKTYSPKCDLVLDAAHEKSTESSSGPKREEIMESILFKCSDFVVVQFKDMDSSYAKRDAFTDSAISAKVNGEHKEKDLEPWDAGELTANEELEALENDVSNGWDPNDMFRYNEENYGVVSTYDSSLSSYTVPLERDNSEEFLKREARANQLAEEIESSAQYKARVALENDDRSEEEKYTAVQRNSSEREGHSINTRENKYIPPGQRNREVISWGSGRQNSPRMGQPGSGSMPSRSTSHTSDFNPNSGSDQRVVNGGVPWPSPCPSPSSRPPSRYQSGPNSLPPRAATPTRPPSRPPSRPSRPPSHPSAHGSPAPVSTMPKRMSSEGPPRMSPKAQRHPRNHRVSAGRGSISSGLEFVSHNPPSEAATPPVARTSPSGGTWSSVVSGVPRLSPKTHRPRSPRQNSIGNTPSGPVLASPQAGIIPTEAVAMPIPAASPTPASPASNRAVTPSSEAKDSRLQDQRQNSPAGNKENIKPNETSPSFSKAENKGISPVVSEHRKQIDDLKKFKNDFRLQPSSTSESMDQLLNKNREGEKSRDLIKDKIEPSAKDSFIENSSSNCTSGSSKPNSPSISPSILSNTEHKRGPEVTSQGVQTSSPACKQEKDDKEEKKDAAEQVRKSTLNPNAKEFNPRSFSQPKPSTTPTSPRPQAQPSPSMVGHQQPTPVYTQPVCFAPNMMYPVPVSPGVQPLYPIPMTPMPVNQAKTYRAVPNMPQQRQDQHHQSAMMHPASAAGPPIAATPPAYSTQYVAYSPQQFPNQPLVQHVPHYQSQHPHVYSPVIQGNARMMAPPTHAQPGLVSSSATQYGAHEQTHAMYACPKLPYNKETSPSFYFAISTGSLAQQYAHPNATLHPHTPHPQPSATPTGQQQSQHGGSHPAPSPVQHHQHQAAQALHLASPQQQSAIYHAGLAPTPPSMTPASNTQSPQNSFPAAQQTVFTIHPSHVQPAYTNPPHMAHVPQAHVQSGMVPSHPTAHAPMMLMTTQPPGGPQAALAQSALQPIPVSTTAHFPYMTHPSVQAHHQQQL

Row | SMILES | Potency
1 | COc1ccc(C(C)=O)cc1CSc1nc2ccccc2c(=O)n1-c1ccccc1 | 35.5 µM (active)
2 | CSc1ccc(C2c3c(-c4ccccc4O)n[nH]c3C(=O)N2Cc2ccncc2)cc1 (centres undefined) | 22.4 µM (active)
3 | CCOC(O)=C(C(C)=N)C1CC(=O)NC1=O (centres undefined) | inactive
4 | COc1ccc(C2C=C(c3ccccc3)Nc3ncnn32)cc1 (centres undefined) | inactive
5 | CN(C)c1ccc(/C=C/c2nc3ccccc3s2)cc1 | inactive
6 | O=c1oc2cc(O)ccc2cc1-c1nc2ccccc2o1 | inactive
7 | COc1c(CC=C(C)C)c(O)cc2oc(=O)c3c4ccc(O)cc4oc3c12 | inactive
8 | Cc1c(N=C2C=C(Br)C(=O)C(Br)=C2)c(=O)n(-c2ccccc2)n1C | inactive
9 | Cc1c(C)c(C)c(S(=O)(=O)N2CCNCC2)c(C)c1C | inactive
10 | Cc1ccc(C(=O)c2c(C)oc3c2C(=O)C(=O)c2ccccc2-3)cc1 | 39.8 µM (active)
11 | COc1ccccc1C(=O)/C=C/c1ccc(N2CCCCC2)c([N+](=O)[O-])c1 | 39.8 µM (active)
12 | COc1ccc(/C=C2\CCc3c2nc2ccccc2c3C(=O)O)cc1OC | inactive
13 | COc1ccc(C2C=C(c3ccccc3)Nc3nc(NS(=O)(=O)c4ccc(Cl)cc4)nn32)cc1 (centres undefined) | inactive
14 | CCN1C(=O)CC(C(C)C)N(C2CCCC2)c2nc(Nc3ccc(C(=O)NC4CCN(C)CC4)cc3OC)ncc21 (centres undefined) | 22.4 µM (active)
15 | Oc1ccc(N=Nc2n[nH]c(-c3ccc(Cl)cc3)n2)cc1 | 35.5 µM (active)
16 | COc1ccc(CC(=O)Nc2nn(C)c3nc4c(C)cccc4cc23)cc1 | inactive
17 | COc1ccc(Cc2nnc(S)n2NC(=O)Nc2ccc(C)cc2)cc1 | inactive
18 | Cc1ccc2cc(CN(Cc3ccc(F)cc3)Cc3nnnn3C3CCCC3)c(O)nc2c1 | 39.8 µM (active)
19 | O=C(C=P(c1ccccc1)(c1ccccc1)c1ccccc1)c1ccccc1-c1ccccc1C(=O)C=P(c1ccccc1)(c1ccccc1)c1ccccc1 | 20 µM (active)
20 | CCCCn1nc(C(=O)Nc2cc(C(F)(F)F)ccc2N2CCOCC2)ccc1=O | 39.8 µM (active)
21 | COCCn1c2nc(=O)n(-c3ccccc3)c(=O)c-2nc2ccccc21 | inactive
22 | Cc1cc(O)c(C(=O)/C=C/c2ccc(Cl)cc2)c(=O)o1 | inactive
23 | CN(C(=O)COC(=O)c1cccnc1O)C1CCCCC1 | inactive
24 | Cc1cccc(NC(=O)c2nc[nH]c2C(=O)N[C@@H](C)c2ccccc2)c1 | 28.2 µM (active)

Row | SMILES | Potency
25 | Cc1cccc(Nc2nc(NCc3ccco3)c3ccccc3n2)c1 | 25.1 µM (active)
26 | COc1ccc2c(C#N)c3ccccn3c2c1 | inactive
27 | O=C(Cn1cnc2ccccc21)Nc1cccc([N+](=O)[O-])c1 | inactive
28 | Cc1cccc(C)c1N(CC(=O)NCc1ccc(F)cc1)C(=O)c1csnn1 | inactive
29 | CC1CC(NC(=O)c2cc3c(=O)n4ccccc4nc3n2C)CC(C)(C)C1 (centres undefined) | inactive
30 | Oc1c(Cl)cc(Cl)cc1/C=N/c1nc(-c2ccc(Cl)cc2)cs1 | inactive
31 | COc1cc(O)ccc1-c1nc2cc(C)ccn2c1Nc1ccccc1C | 35.5 µM (active)
32 | CC1(C)C/C(=N\NC(=S)Nc2ccccc2F)c2cc(O)ccc2O1 | inactive
33 | Cc1cc(S(=O)(=O)Nc2cccc(-c3ccc(N4CCOCC4)nn3)c2)c(C)cc1Cl | 39.8 µM (active)
34 | CCn1nc(NC(=O)c2ccco2)c2cc3cc(C)ccc3nc21 | inactive
35 | COc1ccc(C2c3c(ncn(CCN4CCOCC4)c3=N)Oc3ccc4ccccc4c32)cc1OC (centres undefined) | 14.1 µM (active)
36 | CC(C)n1nc(C(=O)NNC(=O)c2ccc(OC(F)F)cc2)c2ccccc2c1=O | inactive
37 | COc1ccccc1C(=O)NCCC(=O)N1CCN(S(=O)(=O)c2cccc(Cl)c2)CC1 | inactive
38 | O=C(CN1C(=O)c2ccc([N+](=O)[O-])cc2C1=O)NCc1ccco1 | inactive
39 | CCn1c(=N)c(C(=O)NCc2ccccc2)cc2c(=O)n3cccc(C)c3nc21 | inactive
40 | COc1ccccc1N1CCN(S(=O)(=O)c2ccc(-n3cnnn3)cc2)CC1 | inactive
41 | Nn1c(SCC(=O)Nc2c(F)cc(F)cc2Br)nnc1C1CCCCC1 | inactive
42 | CN(C)c1ccc(-c2[nH]nc(O)c2NC(=O)c2ccccn2)cc1 | 25.1 µM (active)
43 | COc1ccc(-c2nn(-c3ccccc3)cc2/C=N/Nc2ccc3ccccc3n2)cc1OC | inactive
44 | COc1c(Br)cc(/C=N/n2c(S)nnc2-c2ccccc2)c(O)c1Br | inactive
45 | CCOC(=O)/C(C#N)=C(C)/C=C1\Sc2ccccc2N1CC | inactive
46 | CC(C)c1ccc(CN2CCN(S(=O)(=O)c3ccc(Cl)s3)CC2)cc1 | inactive
47 | Cc1nc(Cl)c2c(n1)N=C1CCCC(O)=C1O2 | inactive
48 | COc1ccc(CNc2oc(/C=C/c3cccc(OC)c3)nc2C#N)cc1 | inactive

Row | SMILES | Potency
49 | COc1cc(/C=C2\CCc3c2nc2ccccc2c3C(=O)O)cc(OC)c1OC | inactive
50 | O=C(CN1C(=O)NC2(CCCC2)C1=O)Nc1nc(-c2ccccc2)cs1 | inactive
51 | CCCCC(=O)Nc1nn(CC)c2nc3c(C)cccc3cc12 | inactive
52 | CCOC(=O)/C(=C\c1ccc(Cl)cc1)c1nc(O)c2c(C)c(C)sc2n1 | 39.8 µM (active)
53 | CC12CCC(C1)C(C)(C)C2NS(=O)(=O)c1ccc(F)cc1 (centres undefined) | inactive
54 | O=C(Oc1cc2oc(=O)cc(-c3ccccc3)c2cc1Cl)C1CCCCC1 | inactive
55 | COc1cc(O)c(C(=O)/C=C/c2ccccc2)c(OC)c1 | 35.5 µM (active)
56 | O=C(NCCOc1ccccc1)c1ccccc1Cl | inactive
57 | CN(C)c1nc(-c2ccccc2)c2cc(Cl)ccc2n1 | inactive
58 | CC(=O)c1ccc(NS(=O)(=O)c2ccc3c(c2)N(C(C)=O)CCO3)cc1 | inactive
59 | OC(CNC1CCCC1)COc1ccc(-c2ccccc2)cc1 (centres undefined) | inactive
60 | CCn1nc(NC(=O)C2CCCO2)c2cc3cccc(C)c3nc21 (centres undefined) | inactive
61 | COc1ccc(NC(=O)c2ccc(S(=O)(=O)N3CC(C)CC(C)C3)cc2)cc1S(N)(=O)=O (centres undefined) | inactive
62 | CCC(=O)Nc1c(OC(=O)CC)ccc2c(C)cc(=O)oc12 | inactive
63 | COc1ccc(C(=O)c2[nH]c(N)c(C(=O)NCCc3c[nH]c4ccccc34)c2-c2ccccc2Br)cc1 | 31.6 µM (active)
64 | COCCN(CCOC)Cc1c(O)ccc2c1O/C(=C\c1ccc(C)o1)C2=O | inactive
65 | N#CCSc1ccc2nc(-c3ccccc3)cn2n1 | inactive
66 | CC(C)C[C@@H](CN1CCC[C@@H]1CN1C(=O)C(=O)NC[C@@H]1Cc1ccccc1)N1C[C@H](Cc2ccc(O)cc2)N(CC2CCCCCC2)C(=O)C1=O | 28.2 µM (active)
67 | Cc1cc(-c2ccnc(-n3ncc(C(=O)NCC4COCCO4)c3C3CC3)n2)c(C)s1 (centres undefined) | inactive
68 | CC(C(=O)N1CCOCCOCCOCCOCCOCC1)N1C(=O)c2ccccc2C1=O (centres undefined) | inactive
69 | COc1ccc2c(Cl)c(C(=O)N/N=C3\CCCC(=O)C3)sc2c1 | inactive
70 | NCC12CC3CC(C1)CC(c1ccc(Cl)cc1)(C3)C2 | 44.7 µM (active)
71 | COc1ccc2nc(N3CCCC3)c(C#N)cc2c1 | inactive
72 | c1cc(-c2sc(-c3ccncc3)c(-c3ccncc3)c2-c2ccncc2)ccn1 | inactive

Row | SMILES | Potency
73 | CCc1cc2cc(C)ccc2nc1SCC(=O)NC1CCCC1 | inactive
74 | CCOCCCn1c(=N)c(C(=O)NC2CCCC2)cc2c(=O)n3cccc(C)c3nc21 | inactive
75 | Cc1ccc(NCC(=O)Nc2ccc(Br)cc2)cc1C | inactive
76 | O=C(Oc1ccc(Cl)c2cccnc12)c1cccnc1 | inactive
77 | C/C(CC(=O)NCc1ccco1)=N\NC(=O)Cc1ccc(-c2ccccc2)cc1 | inactive
78 | COC(=O)c1ccc(N/C=C\C(=O)c2ccc3c(c2)OCO3)cc1 | inactive
79 | O=C(CCCN1C(=O)/C(=C/c2ccccc2OC(F)F)SC1=S)Nc1cccnc1 | 20 µM (active)
80 | NC(=O)c1cc(N2C(=O)C=CC2=O)ccc1Cl | 35.5 µM (active)
81 | COc1ccc(OC)c(NC(=O)c2nc3ccccc3s2)c1 | inactive
82 | Cc1nccn1CCN(C)Cc1cn(Cc2ccccc2)nc1-c1ccc2c(c1)OCO2 | inactive
83 | CCOc1ccc(/C=N/NC(=O)Cc2cccs2)cc1 | inactive
84 | CCc1ccc(/C(C)=N/NC(=O)c2ccc(-n3cnnn3)cc2)cc1 | inactive
85 | O=C(NCc1cccnc1)/C(=C\c1ccc(-c2cccc(Cl)c2)o1)S(=O)(=O)c1ccccc1 | 31.6 µM (active)
86 | Clc1cccc(-c2nc(NCCCN3CCOCC3)c3ccccc3n2)c1 | inactive
87 | Cc1cccc(N=Nc2c(O)[nH]c3ccc(F)cc23)c1 | inactive
88 | Nc1c2ccccc2nc2ccccc12 | inactive
89 | FC(F)(F)c1cc(CCN2C(S)=NC[C@@H]2Cc2ccccc2)cc(C(F)(F)F)c1 | 39.8 µM (active)
90 | Cn1c2ccccc2c(=O)c2cc(NCCCN3CCOCC3)ccc21 | inactive
91 | COC(=O)C1CCN(C(=O)COC(=O)c2oc3ccc(OC)cc3c2C)CC1 | inactive
92 | COCCn1c(SCC(=O)NCc2ccc(OC)c(OC)c2)nc2ccccc21 | inactive
93 | Cc1cc(S(=O)(=O)c2ccc([N+](=O)[O-])cn2)ccc1Br | 29.9 µM (active)
94 | Cc1cc(C)c2c(N)c(C(=O)NN3CC(=O)N(c4cccc(Cl)c4)CC3=O)sc2n1 | inactive
